These results are taken from PubChem BioAssay (NCI).

About 83,000 compounds went through this panel and 20% of them were active in at least one assay; those are over-represented in the sample as a whole.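 The test compound was applied at a single concentration to cells in 96-well plates for 48 hours, and percent growth was recorded.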 Unmarked numbers belong to inactive results. Active and inactive are the calls of the source. How the source made its calls: active means growth percent below 10; inactive means the rest.

Holding throughout (assay): NCI-60 one-dose screen, 48 h (100 = growth as untreated, 0 = no growth, -100 = all killed)
Holding throughout (conditions): 10 µM unless noted

Assay [1] has as its system SK-MEL-2 melanoma.
Assay [2] relates to EKVX NSCLC.
Assay [3] has as its system SN12C renal.
The test system of assay [4] is UO-31 renal.
Assay [5] concerns TK-10 renal.
The test system of assay [6] is ACHN renal.
The subject of assay [7] is CAKI-1 renal.
Assay [8] has as its system A498 renal.
For assay [9], the system named is CCRF-CEM leukemia.
The test system of assay [10] is MOLT-4 leukemia.
Assay [11] deals with SR leukemia.
In assay [12] the test system is RPMI-8226 leukemia.
The subject of assay [13] is OVCAR-8 ovarian.
Assay [14] has as its system OVCAR-5 ovarian.
Assay [15] concerns OVCAR-4 ovarian.
Assay [16] deals with SK-OV-3 ovarian.
In assay [17] the test system is IGROV1 ovarian.
In assay [18] the test system is OVCAR-3 ovarian.
Assay [19] has as its system HS 578T breast.
Assay [20] has as its system NCI/ADR-RES ovarian.

For the molecule `O=CNc1ccc2c(c1)Cc1cc([N+](=O)[O-])ccc1-2`, the growth is 19.2% in assay [1]; 36% in assay [2]; 38.9% in [3]; 33.3% in assay [4]; 37.6% in assay [5]; 56.6% in [6]. The growth is 29.9% in [7]; 39.2% in assay [8]; 20.9% in assay [9]; 29.7% in assay [10]; 31.6% in [11]; 35.6% in [12]. The growth is 41.3% in assay [13]; 36.2% in assay [14]; 74.5% in assay [15]; 12.8% in [16]; 30.7% in [17]; 16.1% in assay [18]. The growth in assay [19] was 40.1%; in assay [20] it was 3.1% (active).
As for `O=C(Nc1cccc(Cl)c1)Nc1cccc(Cl)c1`, the growth is 114% in assay [1]; 72.5% in assay [2]; 85.2% in assay [3]; 72.7% in assay [4]; 74.3% in assay [5]; 59.2% in assay [6]. The growth in assay [7] is 78.2%; in assay [8], 59.5%; in [9], 38.8%; in assay [10], 51.6%; in assay [11], 66.4%; in [12], 3.08% (active). Further, the growth in assay [13] is 77%; in assay [14], 86.8%; in assay [15], 62.4%; in assay [16], 93.4%; in [17], 91.4%; in assay [18], 15.1%. The growth in assay [19] is 80.7%; in assay [20] it was 55.6%.
With `COc1ccc2ncccc2c1Cc1c(OC)ccc2ncccc12`, the growth in [1] is 75.6%; in assay [2], 85.4%; in [3], 89.4%; in [4], 55.6%; in assay [5], 89.2%; in assay [6], 86.1%. The growth in assay [7] is 57.6%; in [8], 60.4%; in assay [9], 70.7%; in [10], 57.9%; in assay [11], 25.7%; in assay [12], 69.2%. Besides, the growth in [13] is 87.3%; in assay [14] it was 91.4%; in [15], 83.3%; in assay [16], 83.6%; in assay [17], 64.1%; in assay [18], 72.9%. The growth in [19] is 72.6%; in assay [20] it was 40.8%.
Take `CCOC(=O)C1=CCC(n2cc(C)c(=O)[nH]c2=O)O1` (stereo not given): the growth in assay [1] is 105%; in [2], 104%; in [3], 101%; in assay [4], 96.9%; in assay [5], 118%; in assay [6] it was 103%. The growth is 85.8% in assay [7]; 121% in assay [8]; 98.8% in assay [9]; 94.7% in assay [10]; 94.8% in assay [11]; 106% in assay [12]. Also, the growth in assay [13] is 97.9%; in assay [14], 113%; in assay [15], 105%; in assay [16], 109%; in assay [17], 86.3%; in [18] it was 108%. Moreover, the growth was 104% in assay [19] and 101% in [20].
Regarding `COc1ccc(Cl)cc1Nc1nc(C(F)(F)F)ccc1C(=O)N/N=C/c1c(Cl)cccc1Cl`, the growth in assay [1] was 28.3%; in assay [2] it was 60.5%; in [3], 63%; in [4] it was 31.2%; in assay [5], 67.2%; in [6] it was 39.2%. For the same molecule, the growth in [7] was 34.9%; in assay [8], -21.9% (active); in assay [9], 13.8%; in [10] it was 14.4%; in assay [11] it was 22%; in assay [12], 40.1%. Further, the growth in assay [13] is 55.2%; in assay [14] it was 75.3%; in assay [15], 39%; in assay [16], 49.7%; in assay [17] it was 29.6%; in [18], -2.74% (active). For the same molecule, the growth in assay [19] was 54.3%; in assay [20] it was 49.9%.
For the molecule `CCOC(=O)OCC(=O)[C@@]1(O)CC[C@H]2[C@@H]3CCC4=CC(=O)CC[C@]4(C)[C@H]3[C@@H](O)C[C@@]21C`, the growth in assay [1] is 102%; in assay [2], 85.4%; in assay [3] it was 87.2%; in assay [4], 76.2%; in assay [5], 96.4%; in [6], 99.3%. For the same molecule, the growth in assay [7] is 90.9%; in assay [8] it was 98.8%; in assay [9] it was 84.6%; in assay [10] it was 93.2%; in assay [11], 109%; in [12], 64.3%. In addition, the growth is 94.5% in assay [13]; 83.2% in assay [14]; 104% in assay [15]; 68.4% in assay [16]; 87.5% in assay [17]; 112% in assay [18]. The values for the growth in assay [19] and in [20] were 123% and 91%, respectively.
As for `ICCC(c1ccccc1)(c1ccccc1)c1ccccc1`, the growth in assay [1] is 48.7%; in assay [2] it was 88.4%; in assay [3], 69.7%; in assay [4], 49.6%; in [5] it was 73.5%; in assay [6], 68.9%. In addition, the growth in assay [7] was 74.9%; in assay [8], 51.7%; in assay [9] it was 31.6%; in assay [10], 39.4%; in assay [11] it was -28.7% (active); in assay [12], 20%. Moreover, the growth in [13] was 70.8%; in assay [14], 82.6%; in [15] it was 50.8%; in assay [16], 74.6%; in [17] it was 61.7%; in [18], 58.1%. The growth in [19] was 48.3%; in assay [20], 74.6%.
On to `NS(=O)(=O)c1ccc(-n2ncc3c(NC4CCCCC4)ncnc32)cc1`, for which the growth in assay [1] was 103%; in assay [2], 102%; in assay [3], 97.5%; in assay [4] it was 0.88% (active); in assay [5], 107%; in assay [6], 92.3%. In addition, the growth in [7] is 39.6%; in assay [8] it was 106%; in assay [9] it was 82.3%; in assay [10], 72.6%; in assay [11], 63.1%; in assay [12], 91%. Besides, the growth in assay [13] was 89.2%; in assay [14], 90.9%; in assay [15], 97.9%; in assay [16] it was 108%; in [17] it was 78%; in assay [18], 128%. Further, the growth is 98.8% in assay [19] and 88.6% in assay [20].
